Screen size: about 230,000 compounds; about 1,500 (0.65%) were called active.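 Rule for the calls: active = pattern-corrected inhibition of lipid staining of at least 50% with the nuclear-stain viability signal not falling by more than 50%; inactive = the rest, inconclusive results apart.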 For the sample, actives were picked, then their nearest neighbours and some compounds at random.
experiment: TAG lipid buildup reduction in H9c2 cells – cell-based, uHTS, fluorescence, primary screen (AID 651582); conditions: Nile Red lipid (TAG) fluorescence, at 12.5 µM, cells loaded with 200 µM oleic acid; DAPI nuclei signal change (viability), lower = more cytotoxic: measured here: DAPI nuclei count viability; inhibition: stronger effect = higher value;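 for inhibition: 0% = DMSO wells and 100% = triacsin C control wells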

SMILES | DAPI nuclei signal change (viability), lower = more cytotoxic [%] | inhibition
O=C(Nc1cc2c3c(c1)C1CCCC1CN3CC1CCCC21)c1ccc([N+](=O)[O-])cc1 (centres undefined) | -11.5 | 53.3% (active)
O=C(Nc1cc(Cl)ccc1N1CCOCC1)c1ccc(N2CCCC2=O)cc1 | -2.51 | 10.9% (inactive)
COc1ccccc1-n1c(=S)[nH]c2c(sc(=S)n2-c2ccc(C)cc2C)c1=O | -48.2 | 65.4% (active)
O=C1CC2(CCN(C(=O)COc3ccc(F)cc3)CC2)Oc2ccccc21 | -14.6 | 21.4% (inactive)
OC(c1ccc(Cl)cc1)c1ncc(-c2ccc(Cl)cc2)[nH]1 (centres undefined) | 11 | -53.7% (inactive)
COc1ccc(-c2cc(-c3ccc(N)cc3)nc(N)c2C#N)cc1OC | 172 | 21.5% (inactive)
Cc1cc(NC(=O)CSc2nc(C(C)C)nc3sc4c(c23)CCC(C)C4)no1 (centres undefined) | 1.86 | 65.3% (active)
O=[N+]([O-])c1ccc(C=NN=Cc2ccc([N+](=O)[O-])cc2)cc1 | -4.6 | 6.59% (inactive)
CN(C)C(=S)N=c1ssc(=S)n1Cc1ccco1 | -24 | 51% (active)
COc1ccc(NC(=O)C2Cc3c(-c4ccc5c(c4)OCO5)ccnc3O2)cn1 (centres undefined) | -129 | 146% (inactive)
Cc1ccc(S(=O)(=O)N2CCN(C(=O)c3cc(S(=O)(=O)N4CCOCC4)ccc3F)CC2)cc1 | -10.8 | 2.68% (inactive)
NC(=O)c1ncn([C@@H]2O[C@H](CN=C3NS(=O)(=O)c4ccccc43)[C@@H](O)[C@H]2O)n1 | -1.84 | 13.5% (inactive)
COc1ccc(OCCNC(=O)c2cc(C3CC3)nc3c2cnn3C(C)C)cc1 | -4.88 | -39.8% (inactive)
CC(C)C(=O)N1CCN(c2nc(-c3ccccc3)c3c(c2C#N)CC(C)(C)OC3)CC1 | 5.61 | 6.61% (inactive)
Cc1ccc(C)c(S(=O)(=O)N(C)c2ccc(OC(=O)C3CCN(C(=O)c4ccc(F)cc4)CC3)cc2)c1 | 0.336 | -28% (inactive)
COc1ccc(/C=C2\CCc3ccccc3C2=O)c(OC)c1OC | -2.46 | -5.18% (inactive)
C=CCOC(=O)N1CCC2CC1c1cc(-c3ccc(OC)cc3)ccc12 (centres undefined) | 8.41 | -34.5% (inactive)
C=CCC[C@H](Cc1ccc(F)cc1)C(=O)OC[C@@H](Cc1c[nH]c2ccccc12)NC(=O)[C@H](CC=C)CC(=O)N[C@H](CO)Cc1ccccc1 | 1.3 | 20.3% (inactive)
CCOCCC(=O)Nc1ccc2c(c1)c(=O)n(C)n2-c1ccc2ccccc2c1 | -27.1 | 52.9% (active)
COc1ccccc1NC1=NC2(CCCC2)N=C(N)N1 | -8.79 | 8.65% (inactive)
CCOC(=O)C1(C)CCCN(C(=O)c2cccc(Cl)c2)C1 (centres undefined) | 4.05 | -18.8% (inactive)
Cc1ccccc1Cn1c(C)c(C(=O)NCc2cccc(C(F)(F)F)c2)sc1=O | 2.91 | 13.2% (inactive)
